The results in this text go back to PubChem BioAssay AID2654 (Johns Hopkins Ion Channel Center, 2010).

Molecules are shown by their SMILES. Results with a measured potency or affinity are listed apart. Activity calls are given as the source filed them.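 How the source made its calls: active means increase of the KCNQ2 potassium channel current at -35 mV by at least one tested dose; inactive means no tested dose increases that current.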

This test deals with Potassium voltage-gated channel subfamily KQT member 2 (Rattus norvegicus) (UniProt O88943). Briefly: retigabine-insensitive KCNQ2 potentiators, concentration-response, dose response, cell-based, retigabine-insensitive compounds (AID 2654). The following applies: KCNQ2-CHO cells, automated patch clamp current potentiation; at 30 µM (top of the series). (In patch-clamp work, channel activity is measured electrically.)
Chain of Potassium voltage-gated channel subfamily KQT member 2 (Rattus norvegicus) (O88943 whole entry, looked up): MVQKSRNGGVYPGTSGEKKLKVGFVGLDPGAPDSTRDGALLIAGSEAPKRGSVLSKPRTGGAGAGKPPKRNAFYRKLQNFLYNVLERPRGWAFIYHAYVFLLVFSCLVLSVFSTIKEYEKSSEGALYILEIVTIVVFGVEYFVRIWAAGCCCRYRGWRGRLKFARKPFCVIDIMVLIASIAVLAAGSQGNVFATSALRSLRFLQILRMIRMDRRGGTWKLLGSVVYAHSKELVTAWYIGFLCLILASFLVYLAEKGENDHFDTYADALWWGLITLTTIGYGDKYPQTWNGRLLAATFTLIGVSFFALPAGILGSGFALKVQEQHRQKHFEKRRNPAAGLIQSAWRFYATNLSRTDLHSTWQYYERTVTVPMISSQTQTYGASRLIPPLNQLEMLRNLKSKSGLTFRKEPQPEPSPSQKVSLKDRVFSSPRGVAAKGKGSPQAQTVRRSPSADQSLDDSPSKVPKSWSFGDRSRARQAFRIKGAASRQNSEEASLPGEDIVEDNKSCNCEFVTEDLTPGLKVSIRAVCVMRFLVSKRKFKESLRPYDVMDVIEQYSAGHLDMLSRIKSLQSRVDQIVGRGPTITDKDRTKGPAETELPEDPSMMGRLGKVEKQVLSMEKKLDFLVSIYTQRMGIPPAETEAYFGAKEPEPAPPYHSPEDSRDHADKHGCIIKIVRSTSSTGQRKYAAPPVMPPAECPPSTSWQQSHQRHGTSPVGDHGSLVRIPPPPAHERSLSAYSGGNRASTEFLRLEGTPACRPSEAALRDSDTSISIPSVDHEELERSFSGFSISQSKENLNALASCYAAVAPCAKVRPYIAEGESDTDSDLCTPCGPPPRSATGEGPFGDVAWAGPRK

Turning to `Fc1ccc(NC(=S)Nc2cccnc2)cc1`, the outcome was inactive.
Take `COc1ccc(NC(=O)Nc2cccnc2)c(OC)c1`: the outcome was inactive.
On to `COc1ccc(NC(=S)Nc2cccnc2)c(OC)c1`, for which the outcome was inactive.
Regarding `Fc1ccc(NC(=S)Nc2cccnc2)cc1Cl`, the result was inactive.
In the case of `Cc1cncc(NC(=O)NCc2ccc(Cl)cc2Cl)c1`, the result was inactive.
In the case of `Fc1ccc(NC(=S)Nc2cccnc2)c(F)c1`, the result was inactive.
The same measure, in the same setting: in the case of `Cc1ccnc(NC(=O)Nc2cccc(F)c2)c1` it was “inactive”.
On the same count and under the same terms, the same measure for `Cc1cc(NC(=O)NCc2ccc(Cl)cc2Cl)cnc1Br`: “inactive”.
`O=C(NCc1ccc(Cl)cc1Cl)Nc1ccc(Br)nc1`: the outcome was inactive.
On to `O=C(NCC(F)(F)F)Nc1cccnc1`, for which the outcome was inactive.
For `FC(F)(F)c1cccc(NC(=S)Nc2cccnc2)c1`, the potentiation is 96.9.
With `Cc1nc(F)ccc1NC(=O)Nc1cccc(F)c1`, the outcome was inactive.
As to `O=C(Nc1cccnc1)Nc1ccc(F)cc1F`, the outcome was inactive.
As to `S=C(NCc1ccc(Cl)cc1Cl)Nc1cccnc1`, the outcome was inactive.
`COc1cccc(NC(=O)Nc2cccnc2)c1`: the result was inactive.
Turning to `COc1ccc(C)cc1NC(=O)Nc1cccnc1`, the outcome was inactive.
In the case of `O=C(Nc1cccc(Cl)c1)N(CC1CC1)c1cccnc1`, the result was inactive.
`COc1nccc(NC(=O)Nc2cccc(F)c2)n1`: the outcome was inactive.
For `COc1ccc(Cl)cc1NC(=S)Nc1cccnc1`, the outcome was inactive.
`S=C(NCc1ccccc1)Nc1cccnc1`: the result was inactive.
Regarding `O=C(NCc1ccc(Cl)cc1Cl)Nc1nccs1`, the outcome was inactive.
Turning to `COc1cc(NC(=S)Nc2cccnc2)cc(OC)c1`, the outcome was inactive.
Still for that read-out and setting: the same measure for `CC(CCc1ccccc1)NC(=S)Nc1cccnc1` (configuration not stated): “inactive”.
Still for that read-out and setting: the same measure for `Cc1ccnc(NC(=O)NCc2ccc(Cl)cc2Cl)c1`: “inactive”; for `Cc1ccc(NC(=O)Nc2cccnc2)c(C)c1`: “inactive”; for `Cc1cc(Cl)ccc1NC(=S)Nc1cccnc1`: “inactive”.
Consider `O=C(Nc1cccc(F)c1)Nc1nccs1`, for which the outcome was inactive.
